Assay results published in PubChem BioAssay (Tox21).
Values joined by “and” are separate entries in the source; they are usually repeats but may differ in a detail not shown here. Identical values can stand only once. Results filed as inconclusive are left out. Active and inactive are the calls of the source. The call rests on the fitted dose curve; in most records, active means well fitted curve in the direction sought with a large enough effect in the repeat runs; inconclusive means weak or mixed curves; inactive means no such curve, though single readings can be large; an effect the other way counts as inactive or inconclusive.

Experiments:
[1] = A CellTox Green Cytotoxicity Assay to monitor cytotoxicity in HEK293 cells - 40 hour (AID 1224871); further: nearly all actives have a fitted effect of over 45% in size
Outline: (§1)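 Real-time, in one plate: 600 HEK293 cells/well with dead-cell DNA dye, pinned compound after 5 h, 37 C incubation over 40 h; viable cells give no appreciable fluorescence.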

[2] = qHTS RealTime-Glo MT Cell Viability Assay in HepG2 cells - 8 hour (AID 1224873); further: nearly all actives have a fitted effect of over 55% in size
Outline: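 HepG2 cells (600/well) mixed with RealTime-Glo MT reagent, settled 5 h at 37 C/5% CO2 before compound addition. Nonlytic NanoLuc luminescence from viable-cell prosubstrate reduction read repeatedly during 40 h treatment at 37 C.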

[3] = A CellTox Green Cytotoxicity Assay to monitor cytotoxicity in HEK293 cells - 24 hour (AID 1224875); further: nearly all actives have a fitted effect of over 45% in size
Outline: as §1

[4] = A CellTox Green Cytotoxicity Assay to monitor cytotoxicity in HepG2 cells - 16 hour (AID 1224876); further: nearly all actives have a fitted effect of over 45% in size
Outline: (§2)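 Cytotoxicity was tracked as dead-cell DNA fluorescence in HepG2 cells treated with test compounds at 37 C; each time-point value comes from one kinetic series spanning 0, 8, 16, 24, 32 and 40 h.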

[5] = qHTS RealTime-Glo MT Cell Viability Assay in HepG2 cells - 32 hour (AID 1224877); further: nearly all actives have a fitted effect of over 55% in size
Outline: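 HepG2 cells (600/well) were dispensed with RealTime-Glo reagents, incubated 5 h at 37 °C, then treated with compounds in DMSO for up to 40 h. Nonlytic NanoLuc luminescence reflecting viable cells was read at each stated time point.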

[6] = A CellTox Green Cytotoxicity Assay to monitor cytotoxicity in HepG2 cells - 24 hour (AID 1224878); further: nearly all actives have a fitted effect of over 45% in size
Outline: as §2

[7] = A CellTox Green Cytotoxicity Assay to monitor cytotoxicity in HepG2 cells - 40 hour (AID 1224879); further: nearly all actives have a fitted effect of over 40% in size
Outline: as §2

[8] = qHTS RealTime-Glo MT Cell Viability Assay in HEK293 cells - 0 hour (AID 1224880); further: nearly all actives have a fitted effect of over 45% in size
Outline: (§3)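 Kinetic, non-lysing viability readout. Seed HEK293 (600/well) with reagent, incubate 5 h at 37 C/5% CO2, pin 23 nL compound in DMSO, incubate at 37 C, read luminescence at 0, 8, 16, 24, 32, 40 h.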

[9] = qHTS RealTime-Glo MT Cell Viability Assay in HEK293 cells - 40 hour (AID 1224874); conditions: RealTime-Glo luminescence; max response: active compounds read low; further: nearly all actives have a fitted effect of over 50% in size
Outline: as §3

[10] = qHTS RealTime-Glo MT Cell Viability Assay in HEK293 cells - 16 hour (AID 1224872); further: nearly all actives have a fitted effect of over 50% in size
Outline: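 HEK293 cells seeded with NanoLuc/prosubstrate reagent, rested 5 h at 37 C, then dosed and kept at 37 C up to 40 h. Nonlytic real-time luminescence from viable cells read at 0, 8, 16, 24, 32 and 40 h.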
On the % scale 0 is the no-effect control and ±100 the full control effect; potency means the concentration at half of the fitted maximal effect.

O=C1C[C@@H]2OCC=C3CN4CC[C@]56c7ccccc7N1[C@H]5[C@H]2[C@H]3C[C@H]46
inactive: Potency [1] | Potency [2] | Potency [3] | Potency [4] | Potency [5] | Potency [6] | Potency [7] | Potency [8]

CC(C)N(C(=O)SC/C(Cl)=C/Cl)C(C)C
inactive: Potency [2] | max response [9] -22.2% | Potency [3] | Potency [4] | Potency [5] | Potency [6] | Potency [7] | Potency [8]
active: Potency [1] 43.9 µM

c1ccc2c(c1)cc1ccc3cccc4ccc2c1c34
active: Potency [7] 7050 nM
inactive: Potency [1] | Potency [2] | max response [9] -10.6% | Potency [3] | Potency [4] | Potency [5] | Potency [6] | Potency [8]

CC(C)=CCN1CC[C@@]2(C)c3cc(O)ccc3C[C@@H]1[C@@H]2C
inactive: Potency [1] | Potency [2] | Potency [3] | Potency [4] | Potency [5] | Potency [6] | Potency [8]

O=C(CCCCl)c1ccc(F)cc1
inactive: Potency [1] | Potency [2] | max response [9] -0.41% | Potency [3] | Potency [4] | Potency [5] | Potency [6] | Potency [7] | Potency [8]

Clc1ccc(C2(Cn3cncn3)OCCO2)c(Cl)c1
inactive: Potency [1] | Potency [10] | Potency [4] | Potency [5] | Potency [6] | Potency [7] | Potency [8]

CO/N=C(\C(=O)OC)c1ccccc1CO/N=C(\C)c1cccc(C(F)(F)F)c1
active: Potency [1] 6.92 µM | Potency [9] 6.16 µM
inactive: Potency [2] | Potency [3] | Potency [4] | Potency [5] | Potency [6] | Potency [7] | Potency [8]

C=CC(=O)[O][Sn]([CH2]CCC)([CH2]CCC)[CH2]CCC
active: Potency [1] 0.871 µM | Potency [10] 549 nM | Potency [9] 0.389 µM | Potency [4] 616 nM | Potency [5] 389 nM | Potency [7] 549 nM

Nc1cc(Cl)ccc1Cl
inactive: Potency [1] | Potency [10] | max response [9] 22.7% | Potency [5] | Potency [6] | Potency [7] | Potency [8]

CC(O)C(=O)[O][Hg][c]1ccccc1 (stereo not given)
active: Potency [1] 0.977 µM | Potency [2] 2190 nM | Potency [9] 0.977 µM | Potency [3] 21900 nM | Potency [4] 2750 nM | Potency [5] 2750 nM | Potency [6] 2450 nM | Potency [7] 1950 nM
inactive: Potency [8]

CC(=O)[O-].CC(=O)[O-].O.O.O.[Pb+2]
inactive: Potency [1] | Potency [2] | max response [9] -1.15% | Potency [3] | Potency [5] | Potency [7] | Potency [8]

CC(C)Br
inactive: Potency [1] | Potency [2] | max response [9] -13.8% | Potency [3] | Potency [4] | Potency [5] | Potency [7] | Potency [8]

Oc1cc(Cl)c(Cl)c(Cl)c1Cl
inactive: Potency [1] | Potency [2] | Potency [3] | Potency [5] | Potency [6] | Potency [8]
active: Potency [9] 47.8 µM

C#CC1(O)CCCCC1
inactive: Potency [1] | Potency [2] | max response [9] 19.4% | Potency [3] | Potency [5] | Potency [8]

CCC1COC(Cn2cncn2)(c2ccc(Cl)cc2Cl)O1 (stereo not given)
inactive: Potency [1] | Potency [2] | Potency [3] | Potency [4] | Potency [5] | Potency [6] | Potency [8]

CCOP(=S)(NC(C)C)Oc1ccccc1C(=O)OC(C)C (stereo not given)
inactive: Potency [1] | Potency [2] | Potency [3] | Potency [4]
active: Potency [9] 43.6 µM | Potency [7] 38900 nM

O=C(NC(=O)c1ccccc1Cl)Nc1ccc(OC(F)(F)F)cc1
inactive: Potency [1] | Potency [2] | Potency [3] | Potency [4] | Potency [5] | Potency [6] | Potency [7] | Potency [8]

CCC[CH2][Sn]([CH2]CCC)([O]C(C)=O)[O]C(C)=O
active: Potency [1] 0.278 µM | Potency [9] 0.0698 µM | Potency [3] 1240 nM | Potency [4] 1240 nM | Potency [5] 221 nM | Potency [6] 312 nM | Potency [7] 248 nM
inactive: Potency [2] | Potency [8]

CCCCC/C=C\C/C=C\C/C=C\C/C=C\CCCC(=O)NCC(=O)O
inactive: Potency [1] | Potency [2] | max response [9] -10.5% | Potency [3] | Potency [4] | Potency [5] | Potency [6] | Potency [7]

CN1C(=O)[C@@H](NC(=O)c2cc3ccccc3[nH]2)N=C(c2ccccc2)c2ccccc21
inactive: Potency [1] | Potency [10] | max response [9] 20% | Potency [4] | Potency [6] | Potency [7] | Potency [8]

CN1CCc2cc(Cl)c(O)cc2[C@H]2c3ccccc3CC[C@@H]21
inactive: Potency [1] | Potency [2] | Potency [3] | Potency [4] | Potency [5] | Potency [6] | Potency [7] | Potency [8]

CO/N=C(/C1=NOCCO1)c1ccccc1Oc1ncnc(Oc2ccccc2Cl)c1F
inactive: Potency [1] | Potency [2] | Potency [3] | Potency [4] | Potency [6] | Potency [8]

CC(C)C(Nc1ccc(C(F)(F)F)cc1Cl)C(=O)OC(C#N)c1cccc(Oc2ccccc2)c1 (stereo not given)
inactive: Potency [1] | Potency [2] | max response [9] -20.4% | Potency [4] | Potency [5] | Potency [7] | Potency [8]

Brc1cccc(-c2ccccc2)c1
inactive: Potency [2] | max response [9] -11.2% | Potency [4] | Potency [5] | Potency [6] | Potency [7] | Potency [8]
active: Potency [1] 39.2 µM

ClC1=C(Cl)[C@]2(Cl)[C@@H]3[C@H]4C[C@H]([C@@H]5O[C@H]45)[C@@H]3[C@@]1(Cl)C2(Cl)Cl
inactive: Potency [1] | Potency [2] | max response [9] 3.07% | Potency [3] | Potency [4] | Potency [5] | Potency [6] | Potency [8]

COC(=O)c1cc(Oc2ccc(Cl)cc2Cl)ccc1[N+](=O)[O-]
inactive: Potency [1] | Potency [2] | Potency [3] | Potency [4] | Potency [5] | Potency [6] | Potency [7] | Potency [8]

[Cl][Hg][c]1ccccc1
active: Potency [1] 1.23 µM | Potency [2] 2750 nM | Potency [9] 1.1 µM | Potency [3] 2190 nM | Potency [6] 3470 nM | Potency [7] 2190 nM
inactive: Potency [8]

C1=CCC=C1
inactive: Potency [1] | Potency [2] | Potency [3] | Potency [4] | Potency [6] | Potency [8]

COc1ccc2c(c1OC)C(=O)O[C@@H]2[C@H]1c2cc3c(cc2CCN1C)OCO3
inactive: Potency [1] | Potency [2] | max response [9] 1.56% | Potency [3] | Potency [4] | Potency [6] | Potency [7] | Potency [8]

N#CC(C#N)=NNc1cccc(Cl)c1
inactive: Potency [2] | Potency [3]
active: Potency [1] 49 µM | Potency [9] 5.49 µM | Potency [5] 21900 nM | Potency [6] 24500 nM | Potency [8] 38900 nM

C[C@]12Cc3cn[nH]c3C[C@@H]1CC[C@@H]1[C@@H]2CC[C@@]2(C)[C@H]1CC[C@]2(C)O
inactive: Potency [1] | Potency [2] | Potency [3] | Potency [4] | Potency [8]

CSC1=N[C@@](C)(c2ccccc2)C(=O)N1Nc1ccccc1
inactive: Potency [1] | Potency [2] | Potency [3] | Potency [4] | Potency [5] | Potency [6]

Clc1ccc(C(c2ccc(Cl)cc2)C(Cl)Cl)cc1
active: Potency [1] 55.8 µM and 49 µM | Potency [10] 44.4 µM and 43.6 µM | Potency [9] 49.8 µM and 43.6 µM
inactive: Potency [4] | Potency [5] | Potency [7] | Potency [8]

CC(Cl)CCl (stereo not given)
inactive: Potency [1] | Potency [2] | max response [9] -4.79% | Potency [5] | Potency [7] | Potency [8]

CC#C[C@]1(O)CC[C@H]2[C@@H]3C[C@H](C)C4=CC(=O)CC[C@]4(C)[C@H]3CC[C@@]21C
inactive: Potency [1] | Potency [2] | Potency [3] | Potency [4] | Potency [5] | Potency [6]

COc1nc(C)nc(NC(=O)NS(=O)(=O)c2ccccc2Cl)n1
inactive: Potency [1] | Potency [2] | max response [9] 1.45% | Potency [3] | Potency [4] | Potency [5] | Potency [6] | Potency [7] | Potency [8]
